Measurements from article PMC5540273 (PLoS ONE, 2017).

test system: CIT; settings: concentration: 1 μM, replicates: in singlicate; n = 1
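Also: KINOMEscan kinase panel screen.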

| Compound | %Inh |
| --- | --- |
| Cl.c1ccc(-c2ccc3c(Nc4ccc5[nH]ncc5c4)ccnc3c2)nc1 [GW440137] | 11% |
| Cl.NC(=O)c1cccc(Nc2nccc(Nc3ccc(Oc4c(Cl)cccc4Cl)c(Cl)c3)n2)c1 [GW659009] | 9% |
| O=C(Nc1cccc(-c2nn3ncccc3c2-c2ccnc(Nc3ccccc3)n2)c1)c1c(F)cccc1F [GSK198271] | 29% |
| COC(=O)Nc1nc2ccc(Oc3ccc(NC(=O)Nc4cc(C(F)(F)F)ccc4F)cc3)cc2n1C.Cl [GW692089] | 100% |
| Oc1cc(Nc2ccnc3cc(I)ccc23)ccc1F [GW552771] | 30% |
| CC(C)c1nc(-c2cccc(NS(=O)(=O)c3c(F)cccc3F)c2F)c(-c2ccnc(Nc3ccc(N4CCOCC4)nc3)n2)s1 [GSK2008607] | 95.1% |
| CCn1c(-c2nonc2N)nc2c(C#CC(C)(C)O)nc(OC[C@H](N)c3ccccc3)cc21 [GSK943949] | 61% |
| CC(C)(C)c1ccc2nccc(Nc3cccc(O)c3)c2c1 [GW856795] | 21% |

test system: CLK1; settings: concentration: 1 μM, replicates: in singlicate; n = 1

| Compound | %Inh |
| --- | --- |
| CN1CCN(CCCNc2nccc(-c3c(-c4ccc(F)cc4)nn4cc(C(F)(F)F)ccc34)n2)CC1 [GW621581] | 21% |
| C[C@@H]1CC[C@@H](C(=O)Nc2ccccc2)CN1c1cc(-c2ccc3c(N)n[nH]c3c2)nc(N)n1 [GSK2286062] | 14% |
| Cl.Cl.NCC(NCc1ccc(-c2ccnc3[nH]ccc23)s1)c1ccccc1 (stereo not drawn) [GSK1321565] | 89% |
| Nc1n[nH]c2cnc(-c3ccccc3)cc12 [SB-642124] | 69% |
| COc1cccc(NC(=O)NC2CCN(c3ccnc(Nc4cc(OC)c(OC)c(OC)c4)n3)C2)c1 (stereo not drawn) [GSK1379763] | 12% |
| COc1cccc(C(=O)Nc2cccc(Oc3ccc4nc(NC(=O)C5CC5)cn4n3)c2)c1 | 30% |
| c1ccc(-c2n[nH]cc2Nc2ccnc3ccccc23)nc1 [GW694077] | 98.2% |
| O=C(Nc1cccc(-c2nn3ccccc3c2-c2ccnc(Nc3cccc(C(F)(F)F)c3)n2)c1)c1c(F)cccc1F [GSK292658] | 23% |
| CSc1cccc2c(-c3ccncn3)c(-c3ccc(F)cc3)nn12 [GW514786] | 18% |
| COc1ccc(CNC(=O)NC2CCN(c3ccnc(Nc4ccc(F)cc4)n3)CC2)cc1 [GSK1379788] | 13% |
| COCCOCCOc1cc2ncc3c4ccc(C#N)cc4[nH]c3c2cc1OC | 84% |
| FC(F)(F)c1ccc(/C=C/c2cncnc2Nc2ccc3[nH]c(Cc4ccccc4)nc3c2)cc1 [GW709199] | 23% |
| COc1cc(Nc2nccc(N3CCC(NC(=O)Nc4cccc(C(C)=O)c4)C3)n2)cc(OC)c1OC (stereo not drawn) [GSK1379753] | 16% |
| O=C(O)C(F)(F)F.O=C(O)C(F)(F)F.O=c1[nH]ccc2nc(N[C@@H]3CCCNC3)nc(Nc3ccc(S(=O)(=O)N4CCOCC4)cc3)c12 [GSK2177277] | 76% |
| Cc1ccc(C(=O)N2CC[C@@H](O)C2)cc1-n1c(C)cc(OCc2ccc(F)cc2F)c(Br)c1=O | 5% |
| Cl.c1ccc(-c2ccc3c(Nc4ccc5[nH]ccc5c4)ccnc3c2)nc1 [GW440138] | 20% |
| CCCCc1nn2ncccc2c1-c1ccnc(Nc2ccc(N3CCN(C)CC3)cc2)n1 [GW684941] | 8% |
| COc1ccc(Nc2nccc(NCCNC(=O)c3cc4ccccc4s3)n2)cc1 [GSK1379896] | 20% |
| COc1ccc(Nc2nccc(N3CCC(NC(=O)Nc4cccc(OC)c4)C3)n2)cc1 (stereo not drawn) [GSK1379742] | 26% |

| Compound | %Inh |
| --- | --- |
| O=C(Nc1ccccc1F)NC1CCN(c2ccnc(Nc3ccc(F)cc3)n2)CC1 [GSK1379800] | 9% |
| Cn1cc(-c2ccc3c(c2)CCN3C(=O)Cc2cccc(F)c2)c2c(N)ncnc21 [GSK2603358] | 18% |
| CCc1ccc(-c2ccc3c(c2)-c2c(cnn2C)S(=O)(=O)N3C)cc1 | 22% |
| COc1cc(Nc2nccc(-c3c(-c4cccc(NC(=O)c5c(F)cccc5F)c4)nn4ccccc34)n2)cc(OC)c1OC [GSK323521] | 30% |
| O=C(Nc1cccc(Oc2ccc3nc(NC(=O)C4CC4)cn3n2)c1)c1ccccc1C(F)(F)F | 26% |
| O=c1[nH]cc(-c2ccc(N3CCOCC3)cc2)c2sc(-c3cn[nH]c3)cc12 [GSK2276055] | 90% |
| Cc1cccc(Nc2nc(N[C@H]3CCNC3)ncc2C(N)=O)c1.Cl [GSK2197149] | 51% |
| Nc1ncc(-c2cccnc2)c2scc(-c3ccc4c(c3)CCN4C(=O)Cc3ccccc3)c12 [GSK683281] | 36% |
| Cl.Cl.NCC(C(=O)Nc1cc(Br)c(-c2ccnc3[nH]ccc23)s1)c1ccccc1 (stereo not drawn) [GSK1269851] | 63% |
| Fc1ccc(-c2ncn(C3CCNCC3)c2-c2ccnc(Oc3ccc(-c4ccccc4)cc3)n2)cc1 [SB-245391] | 21% |
| Cl.c1ccc(-c2ccc3c(Nc4ccc5[nH]ncc5c4)ccnc3c2)nc1 [GW440137] | 48% |
| Cl.NC(=O)c1cccc(Nc2nccc(Nc3ccc(Oc4c(Cl)cccc4Cl)c(Cl)c3)n2)c1 [GW659009] | 46% |
| O=C(Nc1cccc(-c2nn3ncccc3c2-c2ccnc(Nc3ccccc3)n2)c1)c1c(F)cccc1F [GSK198271] | 27% |
| COC(=O)Nc1nc2ccc(Oc3ccc(NC(=O)Nc4cc(C(F)(F)F)ccc4F)cc3)cc2n1C.Cl [GW692089] | 7% |
| Oc1cc(Nc2ccnc3cc(I)ccc23)ccc1F [GW552771] | 8% |
| CC(C)c1nc(-c2cccc(NS(=O)(=O)c3c(F)cccc3F)c2F)c(-c2ccnc(Nc3ccc(N4CCOCC4)nc3)n2)s1 [GSK2008607] | 0% |
| CCn1c(-c2nonc2N)nc2c(C#CC(C)(C)O)nc(OC[C@H](N)c3ccccc3)cc21 [GSK943949] | 24% |
| CC(C)(C)c1ccc2nccc(Nc3cccc(O)c3)c2c1 [GW856795] | 17% |
